The values below come from publication PMC7826789 (International Journal of Molecular Sciences, 2021).

The subject of one assay is EGFR.
Consider `Cl.O=S1CCN(Cc2ccc(-c3ccc4ncnc(Nc5ccc(OCc6ccccc6)c(F)c5)c4c3)o2)CC1` [GW576924A], for which the Kinases covered entry is recorded as “EGFR”.
On the same count and under the same terms, the same measure for `COc1cc2ncnc(Nc3cccc(Cl)c3F)c2cc1O[C@H]1CC[C@@]2(CC1)NCCNC2=O` [BI00113608]: “EGFR”; for `COc1cc2ncnc(Nc3cccc(Cl)c3F)c2cc1O[C@H]1CC[C@H]([C@@H]2NCCNC2=O)CC1` [BI00133844]: “EGFR”; for `C#Cc1cccc(Nc2ncnc3cc(OC)c(OC4CCN(C)CC4)cc23)c1` [BI00007366]: “EGFR”.
The same measure, in the same setting: with `Fc1cccc(COc2ccc(Nc3ncncc3C#Cc3ccccc3)cc2Cl)c1` [GW651576X] the entry was “EGFR”.
Turning to `O=C(Nc1cccc(-c2nn3ncccc3c2-c2ccnc(Nc3cccnc3)n2)c1)c1c(F)cccc1F` [GSK312879], the Kinases covered entry is “EGFR”.
Still for that read-out and setting: the same measure for `COc1cc2ncnc(Nc3ccc(F)c(Cl)c3)c2cc1O[C@H]1CC[C@H](N)CC1` [BIBW3133BS]: “EGFR”; for `Cl.O=C(O[C@H]1CN[C@H](C#Cc2cc3ncnc(Nc4ccc5c(cnn5Cc5ccccc5)c4)c3s2)C1)N1CCOCC1` [GSK200398A]: “EGFR”.

The next assay relates to ERBB2.
For the molecule `Cl.O=S1CCN(Cc2ccc(-c3ccc4ncnc(Nc5ccc(OCc6ccccc6)c(F)c5)c4c3)o2)CC1` [GW576924A], the Kinases covered entry is listed as “ERBB2”.
Still for that read-out and setting: with `CN(C)c1cc2c(Nc3ccc4c(cnn4Cc4ccccc4)c3)ncnc2cn1` [GW282974X] the entry was “ERBB2”; with `COc1cc2ncnc(Nc3cccc(Cl)c3F)c2cc1O[C@H]1CC[C@@]2(CC1)NCCNC2=O` [BI00113608], “ERBB2”.
Same read-out and setting: with `COc1cc2ncnc(Nc3cccc(Cl)c3F)c2cc1O[C@H]1CC[C@H]([C@@H]2NCCNC2=O)CC1` [BI00133844] the entry was “ERBB2”.
On the same count and under the same terms, with `C#Cc1cccc(Nc2ncnc3cc(OC)c(OC4CCN(C)CC4)cc23)c1` [BI00007366] the entry was “ERBB2”; with `O=C(Nc1cccc(-c2nn3ncccc3c2-c2ccnc(Nc3cccnc3)n2)c1)c1c(F)cccc1F` [GSK312879], “ERBB2”.
Consider `COc1cc2ncnc(Nc3ccc(F)c(Cl)c3)c2cc1O[C@H]1CC[C@H](N)CC1` [BIBW3133BS], for which the Kinases covered entry was “ERBB2”.
The same measure, in the same setting: the same measure for `Cl.O=C(O[C@H]1CN[C@H](C#Cc2cc3ncnc(Nc4ccc5c(cnn5Cc5ccccc5)c4)c3s2)C1)N1CCOCC1` [GSK200398A]: “ERBB2”.

A further assay relates to ERBB4.
`COc1cc2ncnc(Nc3ccc4c(cnn4Cc4ccccc4)c3)c2cc1OC.Cl` [GW282449A]: the Kinases covered entry is reported as “ERBB4”.
As for `CN(C)c1cc2c(Nc3ccc4c(cnn4Cc4ccccc4)c3)ncnc2cn1` [GW282974X], the Kinases covered result is recorded as “ERBB4”.
Still for that read-out and setting: with `COc1cc2ncnc(Nc3cccc(Cl)c3F)c2cc1O[C@H]1CC[C@H]([C@@H]2NCCNC2=O)CC1` [BI00133844] the entry was “ERBB4”; with `O=C(Nc1cccc(-c2nn3ncccc3c2-c2ccnc(Nc3cccnc3)n2)c1)c1c(F)cccc1F` [GSK312879], “ERBB4”.
Turning to `Cl.c1ccc(Cc2nc3ccc(Nc4ncnc5ccccc45)cc3[nH]2)cc1` [GR269666A], the Kinases covered result is “ERBB4”.
The same measure, in the same setting: the same measure for `Cl.O=C(O[C@H]1CN[C@H](C#Cc2cc3ncnc(Nc4ccc5c(cnn5Cc5ccccc5)c4)c3s2)C1)N1CCOCC1` [GSK200398A]: “ERBB4”.

In the next assay the test system is FLT1.
With `CCn1cc(-c2ccnc3[nH]c(-c4cccc(CN(C)C)c4)cc23)c(-c2ccc(NC(=O)N(C)C)cc2)n1` [GSK1070916], the Kinases covered entry is “FLT1”.
Still for that read-out and setting: with `CCS(=O)(=O)c1ccc(OC)c(Nc2ncc(-c3cccc(OC)c3)o2)c1` [GW580509X] the entry was “FLT1”; with `CCS(=O)(=O)c1ccc(OC)c(Nc2ncc(-c3cccc(F)c3)o2)c1` [GW621970X], “FLT1”; with `O=C(Nc1ccccc1)Nc1cccc(Oc2ccc3nccn3n2)c1` [TPKI-39], “FLT1”.

The subject of a further assay is GAK.
As for `CCCc1cc(N2CCCN(C)CC2)nc2sc3c(N)ncnc3c12` [BI00604564], the Kinases covered entry is “GAK”.
In the case of `C#Cc1cccc(Nc2ncnc3cc(OC)c(OC4CCN(C)CC4)cc23)c1` [BI00007366], the Kinases covered result is recorded as “GAK”.
Still for that read-out and setting: with `COc1cc(Nc2ccnc3ccc(Br)cc23)cc(OC)c1OC` [CA93.0] the entry was “GAK”.
Same read-out and setting: with `COc1cc2ncnc(Nc3ccc(F)c(Cl)c3)c2cc1O[C@H]1CC[C@H](N)CC1` [BIBW3133BS] the entry was “GAK”.
The same measure, in the same setting: the same measure for `O=C(O)/C=C/C(=O)O.OCCCNc1nccc(-c2c(-c3ccc(F)cc3)nn3cc(C(F)(F)F)ccc23)n1` [GW569293E]: “GAK”.

In a further assay the test system is GSK3A.
With `O=C(Nc1n[nH]c2nc(-c3nccs3)c(Br)cc12)C1CCCC1` [SB-742609], the Kinases covered result is listed as “GSK3A”.
Take `COc1cccc(-n2ncc3c(N/N=C/c4ccncc4)ncnc32)c1` [GW784752X]: the Kinases covered entry is reported as “GSK3A”.
Take `CCC(NN(C)C)=C1C(=O)Nc2ccc(C(C)=O)cc21` [BI00036838]: the Kinases covered entry is “GSK3A”.
Still for that read-out and setting: with `COc1ccc(CSc2nnc(-c3ccc4ncsc4c3)o2)cc1C(F)(F)F` [TPKI-91] the entry was “GSK3A”.
